# Bioassay records from PubChem.
# Six1-Eya2 blk = blocks human Six1 binding to Eya2; actives 0.56% (n = 360,000); Q15475+O00167; AlphaScreen GST-Six1/His-Eya2 binding, biochemical; stronger effect = lower value; AID 651725; activity change, % (concentration not given with the values); in the data active means activity change below about -65%; inconclusive means mostly about -30% to -63%; further: on the % scale 0 is the no-effect control and ±100 the full control effect
#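 AlphaScreen luminescence read after one hour at 37 °C in darkness. Pin-transferred compounds met GST-Six1 and His-Eya2 protein (5X stock 250 nM/500 nM) plus glutathione donor and Ni-chelate acceptor beads (5X, 50 ug/mL).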
# VP16 counter = Gal4-VP16 reporter inhibition counter-screen; Drosophila S2 Gal4-VP16 UAS-luciferase, luminescence, 20 h; Potency, µM (series often up to 53.6 µM), for the others: top-dose activity, negative = inhibition, usual class: inhibitors; actives 3.5% (n = 310,000); AID 2546;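 further: Gal4-VP16 expression switched on by copper sulfate through the metallothionein promoter; potency means the concentration at half of the fitted maximal effect; on the % scale 0 is the no-effect control and ±100 the full control effect; nearly all actives have a fitted effect of over 50% in size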
# MBNL1 CUG block = inhibitors of human MBNL1 binding to CUG repeat RNA. Q9NR56. TR-FRET MBNL1-His/biotin-(CUG)12 binding, 665/545 ratio. Potency, µM (top dose mostly 57.5 µM), for the others: at the top dose activity change, negative = inhibition, usual class: inhibitors. actives 0.036% (n = 280,000); active means well fitted inhibition curve with a large enough effect in the signal ratio, with a control signal flat, not every such curve was filed as active; inconclusive means small, poorly fitted or top-dose-only effect, or effect the other way, or a change in a side signal; inactive means no such curve, though single readings can be large or run the other way; the % refers to the signal ratio; further: potency means the concentration at half of the fitted maximal effect; on the % scale 0 is the no-effect control and ±100 the full control effect
# Target sequence (Q9NR56 whole entry, looked up): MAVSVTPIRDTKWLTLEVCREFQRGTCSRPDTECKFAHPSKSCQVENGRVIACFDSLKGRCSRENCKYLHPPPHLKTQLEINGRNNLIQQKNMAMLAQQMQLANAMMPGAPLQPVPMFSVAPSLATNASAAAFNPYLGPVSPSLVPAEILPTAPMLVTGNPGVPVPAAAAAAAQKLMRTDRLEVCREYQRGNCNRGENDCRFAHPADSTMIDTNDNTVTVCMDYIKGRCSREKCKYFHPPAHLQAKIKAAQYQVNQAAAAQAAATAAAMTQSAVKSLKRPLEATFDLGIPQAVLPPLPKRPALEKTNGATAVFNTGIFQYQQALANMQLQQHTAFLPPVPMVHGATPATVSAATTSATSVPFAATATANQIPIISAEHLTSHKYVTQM
#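 Compounds (final 92 nM to 58 uM) are added to His-tagged MBNL1 and biotin-(CUG)12, then terbium anti-His antibody and streptavidin-XL665 (5 nM final). After 60 min at room temperature, the 665/545 nm ratio is read.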
# CBFb RUNX1 block = blocks binding between human CBF-beta and RUNX1 | Q01196+Q13951 | AlphaScreen CBFb-His/RUNX1-biotin binding, biochemical | Potency, µM (titrated, usually from 59.8 µM), inactives show top-dose activity, negative = inhibition, usual class: inhibitors | 230,000 tested, under 10 active; further: % of control where 0% means no effect
#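 His-tagged CBF-beta and biotinylated RUNX1 (30 nM each) were premixed 20 min at room temperature, exposed to compound for 15 min, then given nickel-chelate and streptavidin AlphaScreen beads (50 ng each). After 90 min, AlphaScreen signal was read.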
# RORgamma inh = inhibitors of mouse ROR gamma transcriptional activity; AID 2551; actives 5.4% (n = 310,000); Potency, µM (titrated, usually from 53.6 µM), inactives show at the highest dose activity change, negative = inhibition, most hits filed as inhibitors; Drosophila S2 Gal4-RORgamma UAS-luciferase reporter, 20 h; further: potency means the concentration at half of the fitted maximal effect; on the % scale 0 is the no-effect control and ±100 the full control effect; nearly all actives have a fitted effect of over 60% in size
#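 Luminescence from a UAS-regulated Photinus luciferase reporter in stably transfected Drosophila Schneider cells is measured; decreased signal marks ROR gamma inhibition. Fusion expression is induced by 700 uM copper sulfate for 20 hr.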
# CtBP-E1A inh = CtBP/E1A binding inhibition; activity change, % (test concentration not listed); AlphaScreen GST-E1A/His-CtBP binding, 1536-well; stronger effect = lower value; actives 0.49% (n = 340,000); AID 651724; in the data active means activity change below about -65%; inconclusive means mostly about -30% to -63%; further: on the % scale 0 is the no-effect control and ±100 the full control effect
#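 Homogeneous bead-based format: GST-tagged E1A captured on glutathione donor beads, His-tagged CtBP on nickel acceptor beads; compounds precede bead addition by 2 h at 37 °C.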
# An asterisk follows results filed as active; ? = inconclusive; . = no result shown; ! = a repeat was not active; [ ] = another dose, or the depositor's remark. Compounds with a hit are over-represented: about 5.5% of the library has one in this group of screens. Unless noted, the call rests on the fitted dose curve; in most records, active means well fitted curve in the direction sought with a large enough effect; inconclusive means small, poorly fitted or top-dose-only effect, or another doubt; inactive means no such curve, though single readings can be large; an effect the other way counts as inactive or inconclusive.
SMILES,Six1-Eya2 blk,VP16 counter,MBNL1 CUG block,CBFb RUNX1 block,RORgamma inh,CtBP-E1A inh
CC1(c2ccc(Cl)cc2Cl)NC(=O)N(CC(=O)NCCC2=CCCCC2)C1=O (centres undefined),-4,.,.,.,.,0
CC(C)C[C@H]1CN(CCCC[C@H]2CNC(=O)C(=O)N2Cc2ccccc2)C(=O)C(=O)N1Cc1ccccc1,-3,.,.,.,.,-8
CCOc1ccc(/C=N/Nc2ccccn2)cc1OC,-8,?,?,-8%,10µM*,-7
CC(C)Nc1ncnc2c1ncn2[C@H]1CN(Cc2cccs2)C[C@@H](CO)O1,3,.,.,.,.,10
O=C(NNC(=S)NCc1ccccc1)c1cccnc1,-4,-5%,-9%,.,-21%,1
COc1ccc(CNC(=O)C2Cc3cc(S(=O)(=O)N4CCCC4)ccc3N2C(C)=O)c(OC)c1 (centres undefined),0,-7%,-1%,.,19%,-1
Cc1nc(N/N=C/c2ccc(O)cc2)c2cnn(-c3ccccc3)c2n1,?,5%,-2%,-2%,42%,-76*
CCCP(=O)(CCC)CCP(=O)(c1ccccc1)c1ccccc1,-6,-2%,-8%,2%,13µM*,19
Cc1cc2ccccc2n2c(SCC(=O)N3CCc4ccccc4C3)nnc12,-11,18µM*,9%,5%,?,-11
CC(NC(=O)CSc1nnc2n1CCCCC2)c1ccccc1Cl (centres undefined),2,.,.,.,.,12
O=c1cc(-c2ccccc2O)oc2ccc3ccccc3c12,.,7.1µM*,.,-7%[21.7 µM],6.3µM*,.
CCC(C)N(C(=O)CSc1nc(C)c(C)c(C)c1C#N)C1CCS(=O)(=O)C1 (centres undefined),-7,.,.,.,.,-1
O=C(Nc1ccc(Br)cn1)c1cccc(C(=O)Nc2ccc(Br)cn2)c1,-7,1.3µM*,-14%,.,?,13
Cc1ccc(C(=O)OCC(=O)N(CC(C)C)c2c(N)n(Cc3ccccc3)c(=O)[nH]c2=O)s1,1,1%,-2%,.,-25%,1
COc1cc(N(C)C)ccc1C=c1c2ccccc2n2c1cc(-c1ccccc1)[n+]2C,-80*,.,.,.,.,-80*
CCCCc1ccc(NC(=S)NCCN2CCOCC2)cc1,-6,?,1%,6%,10µM*,0
Oc1c(C(c2ccccc2Cl)N2CCCC2)ccc2cccnc12 (centres undefined),?,-80%,8%,?,1.6µM*,.
CCOc1ccc(C(=O)NCc2ccco2)cc1OC,-4,-25%,-10%,.,?,5
CCCCCCCCn1c(=O)c(C(=O)OC)c(N)c2ccccc21,-7,4.5µM*,-6%,6%,3.2µM*,-22
COc1ccc(-c2cc(C(F)(F)F)nc(-n3ccnc3C)n2)cc1,10,?,4%,-1%,11µM*,-4
CCOC(=O)c1c(NC(=O)COC(=O)c2nccnc2N)sc(C(=O)N(C)C)c1C,5,.,.,.,.,-2
COc1cc(NC(=O)CN2C(=O)COc3ccc(S(=O)(=O)N4CCCCC4)cc32)cc(OC)c1,?,1%,-4%,.,18%,-73*
C/C(=N\Nc1nccnc1Cl)c1ccc(F)cc1,-2,2.8µM*,?,0%,5.6µM*,-14
COc1cnc(-c2ccccn2)nc1Sc1cccc(Cl)c1,1,8.9µM*,5%,-23%,2µM*,-7
Cc1c(Cl)cccc1NC(CC(=O)c1ccccc1)C(=O)O (centres undefined),?,6.3µM*,.,3%,7.9µM*,-4
SMILES,Six1-Eya2 blk,VP16 counter,MBNL1 CUG block,CBFb RUNX1 block,RORgamma inh,CtBP-E1A inh
Cc1cc(C)c(C(=O)/C=C/c2ccc(C(C)C)cc2)c(=O)[nH]1,1,32µM*,-4%,1%,?,-29
Cc1cccc2c1CCCC2=O,2,.,.,.,.,6
CC1=C/C(=N\N=C2\NC(=O)C(CC(=O)Nc3ccccc3)S2)CC(C)(C)C1 (centres undefined),0,?,5%,-11%,1.6µM*,.
Oc1c(N=Nc2ccccn2)ccc2ccccc12,-97*,-74%,?,.,0.11µM*,-95*
CCN1C(=S)N[C@@H](CCc2ccccc2)C(C(=O)OC)=C1C,-3,?,5%,.,4.5µM*!,-5
O=C1CCCN1S(=O)(=O)c1ccc(F)cc1,-2,.,-10%,.,.,.
Cc1cccc(NC(=S)NCCc2ccccc2)c1C,0,5µM*,0%,.,3.5µM*,5
OC(c1ccc(F)cc1)c1nc(-c2ccoc2)cs1 (centres undefined),1,.,.,.,.,-3
CCC(=O)O[C@]1(C(=O)CCl)[C@@H](C)C[C@H]2[C@@H]3CCC4=CC(=O)C=C[C@]4(C)[C@@]3(F)[C@@H](O)C[C@@]21C,0,?,-27%,4%,11µM*,7
ClC1(Cl)CC1Cn1c(C2CC2)nc2ccccc21 (centres undefined),2,7%,-1%,-1%,14%,7
CC(C)COCC(O)CCC(=O)NNC(=S)Nc1ccccc1 (centres undefined),2,1µM*,.,-7%,-35%[10 µM],20
Cc1ccccc1-c1nnc(SC(C)C(=O)NC2CCCC2)o1 (centres undefined),8,.,.,.,.,10
Cc1cc(C)n2nc(CC(=O)NNC(=O)COc3ccccc3)nc2n1,0,-1%,3%,.,-14%,-1
CC(C)(C)C1CCC2(CC1)C(Nc1cccc(C(F)(F)F)c1)=NC(=S)N2CC#N (centres undefined),2,13µM*,-3%,0%,18µM*,6
COC(=O)Cn1c(=O)c2c(nc3n2CCCN3CCc2ccccc2)n(C)c1=O,-2,-5%,2%,.,-2%,6
COc1ccc(Cl)cc1NC(=O)CN1CCc2ccccc2C1,5,.,2%,.,.,9
c1ccc(CCCN2CCN(c3ccccn3)CC2)cc1,-5,-3%,-9%,.,-9%,-6
CC(C)(C)OC(=O)CNC(=O)c1nc[nH]c1C(=O)N1CCc2ccccc2C1,1,?,6%,.,11µM*,4
O=C(Nc1nc2ccccc2n1CCN1CCOCC1)c1ccc(COc2ccccc2Br)o1,-23,5.6µM*,-6%,-12%,2µM*,-9
